Test results taken from PubChem BioAssay (NCATS).
Several values for one entry are separate records, joined by “and”; a condition that tells them apart may be missing. Identical values can stand only once. Records with an inconclusive call do not appear. A structure can be active in one record and inactive in another. Activity calls are given as the source filed them. Calls follow the shape of the dose curve; as a rule, active = well fitted curve in the direction sought with a large enough effect; inconclusive = small, poorly fitted or top-dose-only effect, or another doubt; inactive = no such curve, though single readings can be large; an effect the other way counts as inactive or inconclusive.

Legend:
[1] = Viability qHTS for spleen associated tyrosine kinase inhibitor (SYKi) naive MV4-11 cells (AID 1963823); also: nearly all actives have a fitted effect of over 40% in size
Method in brief: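 Seeding of 500 SYKi-naive MV4-11 cells per well onto pre-dispensed compounds preceded a 72 hr incubation at 37 C. Luminescent CellTiter-Glo signal, read after 10 min at room temperature, reflected viable cells.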

[2] = Viability qHTS for spleen associated tyrosine kinase inhibitor (SYKi) drug resistant MV4-11 cells (AID 1963824); also: nearly all actives have a fitted effect of over 35% in size
Method in brief: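 CellTiter-Glo luminescence, read 10 min after reagent addition, reports viability after a 72 hr compound exposure. Cells are an MV4-11 line made resistant to SYK inhibition, seeded at 500 per well onto compound-containing plates.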

[3] = Quantitative highthroughput screen to assess conditional lethalithy of NOMO1 cells grown in RPMI1640 with untreated serum (RPMI+s) (AID 1963876); also: nearly all actives have a fitted effect of over 35% in size;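 as to Viability: 100% = DMSO wells and 0% = empty wells without cells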
Method in brief: (§1)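 Each medium arm—HPLM with 10% dialyzed FBS, or RPMI1640 with 5 mM glucose and 10% untreated or dialyzed FBS—was screened against an 11-point, 3-fold compound titration for 48 h at 37 °C, with CellTiter-Glo luminescence as endpoint.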

[4] = Quantitative highthroughput screen to assess conditional lethalithy of NOMO1 cells grown in RPMI1640 with dialyzed fetal bovine serum (RPMI+ds) (AID 1963877); also: nearly all actives have a fitted effect of over 30% in size;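 as to Viability: series mostly up to about 46 µM; 100% = DMSO control wells and 0% = empty wells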
Method in brief: as §1

[5] = Quantitative highthroughput screen to assess conditional lethalithy of NOMO1 cells grown in Human Plasma-Like Medium with dialyzed fetal bovine serum (HPLM+ds) (AID 1963878); also: nearly all actives have a fitted effect of over 35% in size;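 as to Viability: 100% = DMSO wells and 0% = empty wells on each plate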
Method in brief: as §1

[6] = Quantitative highthroughput screen to assess conditional lethalithy of P12 Ichikawa cells grown in Human Plasma-Like Medium with dialyzed fetal bovine serum (HPLM+ds) (AID 1963879); details: Potency: viability; also: nearly all actives have a fitted effect of over 35% in size; as to Viability: series mostly up to about 46 µM
Method in brief: as §1

[7] = Quantitative highthroughput screen to assess conditional lethalithy of P12 Ichikawa cells grown in RPMI1640 with dialyzed fetal bovine serum (RPMI+ds) (AID 1963880); details: Potency: P12-Ichikawa viability; also: nearly all actives have a fitted effect of over 35% in size;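 as to Viability: 100% = DMSO wells and 0% = empty wells on each plate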
Method in brief: as §1

[8] = Quantitative highthroughput screen to assess conditional lethalithy of P12 Ichikawa cells grown in RPMI1640 with untreated serum (RPMI+s) (AID 1963881); details: Potency: viability; also: nearly all actives have a fitted effect of over 35% in size;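 as to Viability: series mostly up to about 46 µM; 100% = DMSO wells and 0% = empty wells without cells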
Method in brief: as §1

[9] = Quantitative highthroughput screen to assess conditional lethalithy of SEM cells grown in Human Plasma-Like Medium with dialyzed fetal bovine serum (HPLM+ds) (AID 1963882); also: nearly all actives have a fitted effect of over 35% in size; as to Viability: series mostly up to about 46 µM
Method in brief: as §1

[10] = Quantitative highthroughput screen to assess conditional lethalithy of SEM cells grown in RPMI1640 with unreated serum (RPMI+s) (AID 1963883); also: nearly all actives have a fitted effect of over 35% in size;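 as to Viability: 100% = DMSO wells and 0% = empty wells without cells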
Method in brief: as §1

[11] = Quantitative highthroughput screen to assess conditional lethalithy of SEM cells grown in RPMI1640 with dialyzed fetal bovine serum (RPMI+ds) (AID 1963884); also: nearly all actives have a fitted effect of over 35% in size;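 as to Viability: series mostly up to about 46 µM; 100% = DMSO control wells and 0% = empty wells without cells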
Method in brief: as §1

[12] = Cellular viability qHTS for adrenocortical cancer (ACC) cell line SW-13 (AID 1963989); details: SW-13 ACC cells viability, CellTiter-Glo, 48 h; activity (max response): stronger effect = lower value; also: nearly all actives have a fitted effect of over 65% in size;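 as to activity (max response): cells grown in serum-free medium with ITS supplement; % is scaled to controls: 0 for no effect and ±100 for the full control effect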
Method in brief: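 Luminescent ATP read-out (CellTiter-Glo, 20 min at room temperature) measured metabolically competent SW-13 cells after 48 h compound treatment. Final concentrations spanned up to 46 uM; bortezomib served as positive control.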

[13] = Cellular viability qHTS for adrenocortical cancer (ACC) cell line NCI-H295R (AID 1963990); also: nearly all actives have a fitted effect of over 60% in size
Method in brief: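 IC50 and maximal efficacy derive from four-parameter logistic modelling of titration curves, with reads scaled between DMSO-only wells (0%) and doxorubicin hydrochloride (100% inhibition). Compounds spanned up to 46 uM over 48 h.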
Potency is read from the fitted curve at half-maximal effect.

NS(=O)(=O)c1cc2c(cc1Cl)NC(C(Cl)Cl)NS2(=O)=O (configuration not stated)
inactive: Potency [1] | Potency [2] | Potency [3] | Potency [4] | Potency [5] | Potency [6] | Potency [7] | Potency [8] | Potency [9] | Potency [10] | Potency [11] | activity (max response) [12] 15.1% and 11.4% | Potency [13]

Cc1c(C(=O)Nc2ccc(N3C[C@@H](C)O[C@@H](C)C3)nc2)cccc1-c1ccc(OC(F)(F)F)cc1
inactive and 7.42 µM (active): Potency [2]
inactive and 16.6 µM (active): Potency [1]
inactive: activity (max response) [12] -4.43%
active: Potency [3] 5.26 µM | Potency [4] 11.8 µM | Potency [5] 3.32 µM | Potency [6] 2.35 µM | Potency [7] 4.18 µM | Potency [8] 4.18 µM | Potency [9] 2.96 µM | Potency [10] 1.48 µM | Potency [11] 2.35 µM | Potency [13] 10 µM

COc1cc2nc(N3CCCN(C)CC3)nc(NC3CCN(Cc4ccccc4)CC3)c2cc1OC
active: Potency [1] 2350 nM | Potency [2] 2350 nM | Potency [3] 8.33 µM | Potency [4] 5.26 µM | Potency [5] 5.26 µM | Potency [6] 11.8 µM | Potency [7] 11.8 µM | Potency [8] 13.2 µM | Potency [9] 5.26 µM | Potency [10] 11.8 µM | Potency [12] 5.62 µM | Potency [13] 8.91 µM

O=C(NC1CCNCC1)c1[nH]ncc1NC(=O)c1c(Cl)cccc1Cl
active: Potency [1] 590 nM | Potency [2] 411 nM | Potency [3] 1.32 µM | Potency [4] 1.18 µM | Potency [5] 1.18 µM | Potency [6] 1.66 µM | Potency [7] 2.35 µM | Potency [8] 1.48 µM | Potency [9] 1.05 µM | Potency [11] 1.32 µM | Potency [12] 1.12 µM | Potency [13] 15.8 µM

CC(C)[C@H](O)C(=O)N[C@@H](C)C(=O)N[C@@H]1C(=O)N(C)CCc2ccccc21
inactive: Potency [1] | Potency [2] | Potency [3] | Potency [4] | Potency [5] | Potency [6] | Potency [7] | Potency [8] | Potency [9] | Potency [10] | Potency [11] | Potency [13]

CCN(CC)CCOc1ccc(Nc2ncc3cc(-c4c(Cl)cccc4Cl)c(=O)n(C)c3n2)cc1
active: Potency [1] 66.1 nM | Potency [2] 118 nM | Potency [3] 2.64 µM | Potency [4] 2.96 µM | Potency [5] 2.64 µM | Potency [6] 3.72 µM | Potency [7] 3.32 µM | Potency [8] 2.96 µM | Potency [9] 1.66 µM | Potency [10] 1.05 µM | Potency [11] 2.35 µM | Potency [12] 1 µM | Potency [13] 0.794 µM

NCCc1ccc(O)c(O)c1
inactive: Potency [6] | Potency [7] | Potency [8] | activity (max response) [12] -9.5% and -1.11% | Potency [13]
active: Potency [1] 20900 nM | Potency [3] 14.8 µM | Potency [4] 14.8 µM | Potency [5] 9.35 µM | Potency [9] 18.7 µM | Potency [11] 26.4 µM
inactive and 18.6 µM (active): Potency [2]

CC1(C)CC(=O)c2c(C(F)(F)F)nn(-c3ccc(C(N)=O)c(NC4CCC(O)CC4)c3)c2C1 (configuration not stated)
active: Potency [1] 20.9 nM | Potency [2] 33.2 nM | Potency [3] 0.209 µM | Potency [4] 0.187 µM | Potency [5] 0.235 µM | Potency [6] 0.235 µM | Potency [7] 0.148 µM | Potency [8] 0.148 µM | Potency [9] 0.148 µM | Potency [10] 0.148 µM | Potency [11] 0.148 µM | Potency [12] 0.224 µM | Potency [13] 0.447 µM

CN(C)Cc1ccc(-c2nc3cccc4c3n2CCNC4=O)cc1
active: Potency [1] 16600 nM | Potency [2] 18400 nM | Potency [13] 25.1 µM
inactive: Potency [3] | Potency [4] | Potency [5] | Potency [6] | Potency [7] | Potency [8] | Potency [9] | Potency [10] | Potency [11]

COc1cc2c(cc1OC)CC(=O)N(CCCN(C)C[C@H]1Cc3cc(OC)c(OC)cc31)CC2
inactive: Potency [1] | Potency [2] | Potency [3] | Potency [4] | Potency [5] | Potency [6] | Potency [7] | Potency [8] | Potency [9] | Potency [10] | activity (max response) [12] 10.3% | Potency [13]

COC(=O)C1=C(C)NC(C)=C(C(=O)OCCCN2CCC(c3ccccc3)(c3ccccc3)CC2)C1c1cccc([N+](=O)[O-])c1 (configuration not stated)
inactive: Potency [3] | Potency [4] | Potency [5] | Potency [6] | Potency [7] | Potency [8] | Potency [9] | Potency [10]
active: Potency [1] 4.68 µM and 8.41 µM | Potency [2] 4.68 µM and 7.5 µM | Potency [12] 5.62 µM and 13 µM | Potency [13] 7.08 µM and 8.2 µM

COC(=O)Nc1cc(Nc2cc(NC3CC3)c3ncc(C#N)n3n2)c(Cl)c(N2CCN(C)CC2)c1
active: Potency [1] 417 nM | Potency [2] 662 nM | Potency [3] 9.33 µM | Potency [4] 7.41 µM | Potency [5] 16.6 µM | Potency [6] 20.9 µM | Potency [7] 11.7 µM | Potency [8] 14.8 µM | Potency [9] 4.17 µM | Potency [10] 2.63 µM | Potency [11] 2.34 µM | Potency [12] 2.82 µM | Potency [13] 2.24 µM

CNC1CCC(N(Cc2cccc(-c3ccncc3)c2)C(=O)c2sc3ccccc3c2Cl)CC1 (configuration not stated)
active: Potency [1] 7.31 µM and 5.25 µM | Potency [2] 5.8 µM and 5.25 µM | Potency [3] 3.32 µM | Potency [4] 16.6 µM | Potency [5] 1.48 µM | Potency [6] 1.18 µM | Potency [7] 1.66 µM | Potency [8] 2.09 µM | Potency [9] 1.32 µM | Potency [10] 0.372 µM | Potency [11] 0.833 µM | Potency [12] 10 µM | Potency [13] 6.31 µM
